# From the supplement of paper PMC4466236
# The full ranking holds about 33,000 sequences; the median of “E-score (dimensionless, -0.5 to 0.5)” is about -0.058, and the highest 2% start at about 0.35. For the sample, the highest values were picked, then their nearest neighbours and some sequences at random.
# Tested on: MvaT
# Assay: PBM 8-mer E-score (mean of HK and ME arrays) (E-score (dimensionless, -0.5 to 0.5)); higher = stronger relative binding preference
# Description: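 Protein binding microarray: GST-tagged full-length MvaT (P. aeruginosa PAO1) bound to two universal double-stranded 60-mer arrays (ME and HK), each with a constant 25-mer primer and a variable 35-mer region covering all 8-mers. The 8-mer E-score (rank-based, range -0.5 to 0.5, >0.45 = specific binding) is the mean of the two arrays.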
row,Sequence,PBM 8-mer E-score
1,AAGTTAAT,0.385
2,ATTTATTG,0.379
3,TACTATCA,0.276
4,GAAAATAA,0.349
5,TATTAAAA,0.41
6,ATCATCGG,-0.0977
7,CATATCTA,0.122
8,GCTATGGA,-0.0686
9,AACTTATG,0.372
10,CGTTATAC,0.21
11,AAGTTTGA,0.289
12,GAATATCA,0.209
13,GGCGGTTA,-0.177
14,ACATACAA,0.362
15,GCTATAGA,-0.132
16,CTCGTCGC,-0.208
17,CATATGCA,0.164
18,AAACAATA,0.375
19,AGGCTTAC,-0.247
20,ACTCGTGA,-0.0788
21,AGCTGGGG,-0.186
22,ATAATTAC,0.378
23,AACCACTC,0.00691
24,AGCACAAA,0.0677
25,TAACAATA,0.394

row,Sequence,PBM 8-mer E-score
1,AATATTTA,0.45
2,AAATACCG,0.271
3,GATTTGAA,0.2
4,GATATTCA,0.0985
5,ACTGGAAG,-0.0943
6,AATAATAT,0.453
7,CGTTTTGC,0.0694
8,AATCGTGG,-0.0233
9,CAAAGTAA,0.216
10,CATATATA,0.451
11,ACTAGTAT,0.357
12,AAATTGTC,0.22
13,TCATATGA,0.204
14,AAACAAAG,0.192
15,AGTTTTAA,0.259
16,ATTATCAC,0.24
17,AGGTCGTG,-0.0505
18,GCATCGGA,-0.11
19,GAGGAAGA,-0.133
20,CAACCCTG,-0.133
21,GACATATC,0.113
22,AGTTAACC,0.142
23,AAAATACA,0.25
24,AGGCCGAG,-0.0711
25,ATATCGAG,0.208

row,Sequence,PBM 8-mer E-score
1,AAATTGTT,0.351
2,ACATATAC,0.287
3,GTTTAATA,0.407
4,ATACATAC,0.319
5,ATTATTGC,0.292
6,AACAATAA,0.422
7,GAGCAGGC,-0.379
8,ATATTTGA,0.363
9,CTAATTAA,0.413
10,AATATCTG,0.207
11,TGATTAAA,0.27
12,GAGCCATA,-0.0175
13,GTTTATTA,0.407
14,TAGTAATA,0.352
15,ATCTAGCA,0.152
16,CAAGAAAA,-0.021
17,GCGTCGCC,-0.203
18,CAAGTTAA,0.332
19,ATGTAAAA,0.247
20,ATTTGGAA,0.0956
21,ATTTCGTC,0.0525
22,CTTATCGC,0.049
23,ATAACTTA,0.429
24,GGGTCCAC,-0.22
25,ACGACTAG,-0.185

row,Sequence,PBM 8-mer E-score
1,TACATATA,0.402
2,CTACAATA,0.244
3,ATGTATTG,0.244
4,TTAAACAA,0.321
5,CGGGAAAG,-0.177
6,ATTTTATC,0.202
7,GCTAATAA,0.338
8,CGCTGGAA,-0.092
9,CCTGTCCG,-0.203
10,AACTAAAA,0.345
11,CCATTATA,0.302
12,ATCTACTG,0.0718
13,GAAATTAA,0.331
14,CACATAAC,0.209
15,GAAGTATA,0.263
16,ATTATTCG,0.378
17,CGAACAAC,0.0607
18,ACTTGCAA,0.123
19,GCCTAATA,0.133
20,CCAATGAC,-0.153
21,GAGACCAC,-0.107
22,CATAAGGG,-0.214
23,ACAGGGGT,-0.121
24,CGCTTTAA,0.0497
25,TCCTGTCA,-0.158

row,Sequence,PBM 8-mer E-score
1,CATATTCA,0.184
2,ATTGGTGG,0.00541
3,AAGTTACT,0.339
4,AAATTCAA,0.226
5,CGTTAATC,0.127
6,AAATAGTC,0.235
7,TACTGTAA,0.336
8,GAACCTGA,-0.0412
9,CATACTAA,0.198
10,CAAGTTAG,0.194
11,GGTTATAA,0.344
12,GATTAACA,0.278
13,ATTAACAA,0.381
14,ACACCTCC,-0.0337
15,AACATAAA,0.286
16,ATAAACAT,0.342
17,ACTGTTAT,0.306
18,GCCTGACA,-0.188
19,TGGATACA,-0.00533
20,CCTCGAGC,-0.149
21,AGCGTTGA,-0.0483
22,ATAGTCAA,0.165
23,CGTATATC,0.143
24,TAATAGTA,0.362
25,CGGGCCAA,-0.118

row,Sequence,PBM 8-mer E-score
1,AGGTTAAA,0.0501
2,ATCAGGCA,-0.0666
3,CATACATA,0.277
4,TCCTCAGA,-0.142
5,AAATGGTC,-0.0709
6,AGTTACTG,0.282
7,CACTTTAA,0.274
8,GAAGTTCA,0.16
9,TATTGTAA,0.379
10,GCCGCGTA,-0.0692
11,AATATTAG,0.394
12,CGCAAGTA,0.195
13,AACGAGAG,-0.094
14,ATTATAAT,0.468
15,AAAGTAAA,0.306
16,ATGCGCGG,-0.207
17,GTAAATGA,0.222
18,CAATTAAA,0.305
19,CTATTCTA,0.131
20,AAAAAATT,0.153
21,AGGAGGAA,-0.174
22,CGCCTAAG,-0.113
23,GGGATTAA,0.144
24,TCTATACA,0.136
25,GCGGAGGA,-0.291

row,Sequence,PBM 8-mer E-score
1,CTAGTTAA,0.36
2,CAAAAATA,0.287
3,GTAAAATA,0.345
4,TGATCTAA,0.0137
5,AGGTGACT,-0.173
6,CAGTATAG,0.0504
7,ACTTTTAG,0.112
8,AAATATGT,0.348
9,ATATTTAG,0.342
10,AACATATG,0.254
11,TAAAATAA,0.438
12,ATTATTGA,0.354
13,AGATAACG,0.0641
14,ATACGGCG,-0.11
15,CATATAGA,0.187
16,AATATACC,0.324
17,CGATTATA,0.292
18,AATAATAC,0.419
19,ATAATTCG,0.228
20,CAATACAA,0.199
21,ATTATGTG,0.261
22,TAAACTAA,0.34
23,ATGTCCTG,-0.157
24,GCCTAAAA,-0.0431
25,CGCGTGAA,0.0803

row,Sequence,PBM 8-mer E-score
1,AAAACAAC,0.282
2,ACTAGTAG,0.0918
3,GAAAACAC,0.0574
4,AATTATTA,0.438
5,ACTTAATA,0.4
6,GTTAATTA,0.415
7,CCATGTAA,0.171
8,AAGTACTA,0.257
9,CGTTGGCC,-0.25
10,GAGGAGTA,-0.153
11,AAATAAAT,0.428
12,CCTACTTA,0.251
13,AATAACTA,0.348
14,GTAGTTAA,0.283
15,AGCGTCGC,-0.197
16,CCTCACCC,-0.165
17,CCCTGGAA,-0.276
18,CTTATAAC,0.352
19,AGCGGTGG,-0.209
20,GTAAATAC,0.228
21,ATCTTATA,0.238
22,CTAGTATC,-0.0351
23,AATAATGC,0.384
24,TAATACTA,0.37
25,AACCGCTC,-0.22

row,Sequence,PBM 8-mer E-score
1,AAGGCAAC,0.0918
2,TCCCGGAA,-0.126
3,AGGGGGTG,-0.316
4,GTAATTGA,0.264
5,CCACCTCG,-0.129
6,ATGTTAAG,0.178
7,CCTTTAAA,0.211
8,AAACAATG,0.201
9,CTTATTTC,0.291
10,AATTAAAG,0.355
11,GGGCCGAC,-0.267
12,ATTAAAGG,0.156
13,ATAAGTAT,0.356
14,CTTATAAA,0.377
15,ATAAATAA,0.442
16,AGTATACT,0.422
17,GTCTTATA,0.325
18,TATAAAAA,0.371
19,GCGAGTCA,-0.112
20,ATAATGGG,0.229
21,GCAAGTTA,0.34
22,GCAACGCA,-0.168
23,CTTCGAGC,-0.301
24,AATACGGG,-0.0239
25,CAAAGATC,-0.0152

row,Sequence,PBM 8-mer E-score
1,ATTTTAAC,0.307
2,CCTGCCTC,-0.249
3,GGAATAAA,0.289
4,CTATACTC,-0.0354
5,ATGTATAC,0.332
6,ATAAATCC,0.25
7,AGCGCGCG,-0.184
8,AGCTTCCA,-0.151
9,AGGGAGAG,-0.161
10,AATAGACC,0.00124
11,ACATTATA,0.396
12,CTTTTACA,0.0261
13,AAGAATAT,0.316
14,ATTATTTG,0.351
15,AATAGAGA,0.217
16,CAACTCCA,-0.0538
17,CGGTAAAC,0.0615
18,GCTATAAC,0.13
19,CAAAGTTA,0.265
20,ATGATCGG,-0.174
21,ATGTTCTA,0.0957
22,CTATAGAG,-0.125
23,ATATATAG,0.468
24,ACTTCTCC,0.2
25,ATGAATTA,0.295

row,Sequence,PBM 8-mer E-score
1,AGCTAATC,-0.0533
2,ATTATGTC,0.305
3,ATGTATTC,0.152
4,CAAACTAA,0.376
5,CTTACTTC,0.208
6,GTCCAATA,0.0714
7,GTAGTGCA,-0.115
8,GGTCCTCA,-0.193
9,TATATAAA,0.47
10,ATCGCCAT,0.016
11,GAAGTTTA,0.304
12,AACTATAT,0.349
13,AATTAGAT,0.284
14,AGTTCTGA,0.144
15,CCCGGATA,-0.0749
16,ACAGTCTA,-0.0014
17,ATCTATAA,0.209
18,CTTTTAAA,0.361
19,GGACAGTA,-0.0349
20,AGGCTGAT,-0.0817
21,AAGTAATT,0.392
22,GCATCAGC,-0.135
23,CATTAGTA,0.191
24,AGTGCTAT,0.172
25,GAAGATGA,-0.128

row,Sequence,PBM 8-mer E-score
1,AACAAGAT,0.164
2,ACAGTTAA,0.299
3,CTGTAATC,0.0848
4,ACCCCATA,-0.17
5,GATATACC,0.178
6,AGATAATC,0.136
7,CCGTTATA,0.308
8,ATAAATTC,0.309
9,AGAAAGGC,-0.118
10,CCCTTTCC,-0.188
11,ATAAATAC,0.362
12,AGAGATGC,-0.101
13,ATAATGGA,0.238
14,AGAATAGA,0.051
15,TAATTACA,0.384
16,TAATAGAA,0.254
17,AATTGCTG,0.0923
18,ATTGGAGC,-0.00417
19,CATTTTAA,0.176
20,CTGTTTAA,0.302
21,AACTTAAT,0.381
22,CGCGGTGA,-0.142
23,CTATATAC,0.377
24,CATTGTGG,-0.0595
25,ATTCAAAC,0.174

row,Sequence,PBM 8-mer E-score
1,GATGTATA,0.289
2,AAATTAAA,0.399
3,ATGATAAC,0.178
4,CTTGGTTA,0.0108
5,AACTAAAT,0.351
6,CTTCAACA,0.0315
7,AACAAATA,0.369
8,AATCTGCT,-0.0198
9,CCATCAAC,-0.145
10,TGCGGAAA,0.107
11,CCACCCTA,0.0237
12,GTGTTACA,0.244
13,ATTATATC,0.444
14,GAGGAAAC,-0.144
15,AGAATTTA,0.262
16,GTCGAGAA,-0.0478
17,AACCGTTG,-0.0901
18,CCATCTGA,-0.117
19,AACTATGT,0.258
20,CGATACGC,-0.172
21,ATAAATGA,0.316
22,ATTTTAAG,0.225
23,AATACATG,0.224
24,AAATTTTA,0.35
25,AAAATATT,0.435

row,Sequence,PBM 8-mer E-score
1,ATCAGGCG,-0.0225
2,GAATAAAC,0.192
3,TGTTACAA,0.257
4,AATAAATT,0.436
5,AAGCGTCA,-0.00559
6,GTATAAAC,0.316
7,ACTTTAAG,0.254
8,CTTCGTGC,-0.0984
9,CGTCCAAC,-0.205
10,CAAAAATC,0.0508
11,CTATAAAC,0.223
12,CTAAGCAC,-0.0271
13,CAGTATTA,0.289
14,CTCCGCCA,-0.247
15,CGACTCAA,-0.0083
16,ACAAATAC,0.247
17,ATAAATAG,0.358
18,AACTTAGG,0.182
19,TATAAAGA,0.327
